We go through 23 compounds from PubChem BioAssay (Tox21).

Assay [1] is described as follows: qHTS assay for small molecules that induce genotoxicity in human embryonic kidney cells expressing luciferase-tagged ATAD5 (AID 651632). Note: nearly all actives have a fitted effect of over 15% in size. In short, it runs like this:
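Luminescence read-out: after 16 hr compound exposure at 37C, ATAD5-luciferase HEK293T cells received Amplite, 30 min RT, then CCD imaging. A rise in signal marks genotoxic stress.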
A general note: qHTS replaces the single test concentration by a dilution series.

The nature of assay [2]: qHTS assay for small molecule agonists of the p53 signaling pathway - cell viability (AID 651633; calls by dose curve;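 note: p53RE-bla HCT reporter cells with a stable beta-lactamase p53 reporter; series mostly up to about 83 µM; nearly all actives have a fitted effect of over 30% in size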). In short, it runs like this: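 p53RE-bla cells, seeded at 4,000 per well and rested 5 h at 37 C/5% CO2, received compounds in DMSO for 16 h at 37 C. CellTiter-Glo was then added, and luminescence was read after 30 min at room temperature to gauge cytotoxicity.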
A short description of assay [3]: qHTS assay for small molecules that induce genotoxicity in human embryonic kidney cells expressing luciferase-tagged ATAD5 - cell viability (AID 651634; calls by dose curve; note: nearly all actives have a fitted effect of over 25% in size). In short, it runs like this: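 HEK293T ATAD5-luc cells, 2,000/well; compound 15.5 hr, 37C/5% CO2; CellTiter-Fluor 30 min, 37C; fluorescence read.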
Assay [4] can be described thus: qHTS assay for small molecule disruptors of the mitochondrial membrane potential - cell viability (AID 720634; calls by dose curve;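 note: human HepG2 liver cancer cells; series mostly up to about 83 µM; nearly all actives have a fitted effect of over 20% in size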). The essentials: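 Luminescence from CellTiter-Glo (ATP content) gave viability in HepG2 cells, read in the same wells as the MMP dye assay after 1 hr compound exposure at 37 C.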
The nature of assay [5]: qHTS assay to test for compound auto fluorescence at 590 nm (red) in HepG2 cells (AID 720674). The essentials: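 Compound auto-fluorescence is scored relative to Rose Bengal sodium, measured at 540/590 nm in live HepG2 cultures after 1 hr compound contact (37 C, 5% CO2).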
Assay [6] can be described thus: qHTS assay to test for compound auto fluorescence at 535 nm (green) in HepG2 cells (AID 720675).
Assay [7] is described as follows: qHTS assay to test for compound auto fluorescence at 460 nm (blue) in HEK293 cells (AID 720678). The essentials: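 Cells were seeded and left to adhere for 4-5 hr at 37C. Compounds were then pin-transferred. After an overnight incubation at 37C under 5% CO2, intrinsic fluorescence at 405/460 nm was measured and referenced to triamterene.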
Assay [8] in a line: qHTS assay to test for compound auto fluorescence at 590 nm (red) in HEK293 cells (AID 720679). In short, it runs like this: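 Each well held 2,000 HEK293 cells in medium containing 10% dialyzed FBS. Following 4-5 hr attachment at 37C, 23 nL test compound or DMSO was added; plates sat overnight, and red fluorescence (540/590nm) was recorded.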
A short description of assay [9]: qHTS assay for small molecule disruptors of the mitochondrial membrane potential (AID 720635). Note: potency is the fitted concentration of half-maximal effect. In short, it runs like this:
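HepG2 cells (2,000/well) attached overnight at 37C, then took compound for 1 hr at 37C, 5% CO2. Mito-MPS dye was added for 30 min; fluorescence was read at 490/535 nm (monomers) and 540/590 nm (aggregates).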

Values without a mark were called inactive. Records with an inconclusive call do not appear. Active and inactive are the calls of the source. Unless noted, calls come from the whole dose curve; as a rule, active = well fitted curve in the direction sought with a large enough effect in the repeat runs; inconclusive = weak or mixed curves; inactive = no such curve, though single readings can be large; an effect the other way counts as inactive or inconclusive.
% is set by controls: 0 for no effect and ±100 for the full control effect.

In the case of `CCCCNC1CC(C)(C)NC(C)(C)C1`, the Potency result in assay [1] and in assay [3] was “inactive” throughout. Besides, the compound was called inactive in assay [2], in assay [4], in [5], in assay [6], in assay [7] and in assay [8].
`CC(C)CCCCOC(=O)c1ccccc1C(=O)OCCCCC(C)C`: the Potency result in assay [1], in [3] and in assay [9] was “inactive” each time. Moreover, the outcome in assay [2], in assay [5], in [6], in assay [7] and in assay [8] was inactive.
Turning to `CCCCOCCOC(=O)COc1nc(Cl)c(Cl)cc1Cl`, the Potency result in [1] and in assay [3] was “inactive” throughout. For the same compound, the compound was called inactive in [2], in assay [4], in assay [5], in assay [6], in assay [7] and in assay [8].
Regarding `C[Si](C)=O`, the activation in assay [1] was 0.434% [at 8.08 µM]. Besides, the figures for the activity change, negative = cytotoxicity in assay [2] and in [4] were 15.5% [at 8.08 µM] and 4.91% [at 8.08 µM], respectively. The activity, negative = cytotoxicity in [3] is 11.6% [at 8.08 µM]. Moreover, in assay [5], the fluorescence, relative to Rose Bengal is -0.082% [at 9.17 µM]. The fluorescence, % of fluorescein control in [6] is 0.004% [at 9.17 µM]. Besides, the fluorescence, % of triamterene in [7] is -0.115% [at 9.17 µM]. For the same compound, the fluorescence, % of fluorescent control in assay [8] is -0.238% [at 9.17 µM].
Take `CC(C)(C)OC(=O)c1ccc(O)cc1`: the Potency entry in [1] and in [3] was “inactive” in each case. Besides, the outcome in assay [2], in assay [5], in assay [6], in assay [7] and in [8] was inactive. Moreover, the Potency in assay [9] is 21.7 µM (active).
For `COc1ccc2c(c1OC)C(=O)O[C@@H]2[C@H]1c2c(cc3c(c2OC)OCO3)CCN1C`, the Potency result in [1] and in assay [9] was “inactive” each time. Moreover, the compound was called inactive in [2], in [4], in [5], in [6], in assay [7] and in assay [8].
For the compound `C[C@H](CCC(=O)O)[C@H]1CC[C@H]2[C@@H]3C(=O)C[C@@H]4CC(=O)CC[C@]4(C)[C@H]3CC(=O)[C@]12C`, the Potency result in assay [1] and in assay [3] was “inactive” each time. The outcome in [2], in assay [4], in assay [5], in assay [6], in assay [7] and in [8] was inactive.
Consider `CCCC(=O)C(C)=O`, for which the Potency result in [1] and in [3] was “inactive” each time. Also, the result in assay [2], in assay [4], in assay [5], in assay [6], in assay [7] and in assay [8] was inactive.
In the case of `COc1ccc2c(c1)C(=O)N(CCc1ccc(S(=O)(=O)NC(=O)NC3CCCCC3)cc1)C(=O)C2(C)C`, the Potency entry in assay [1] and in assay [3] was “inactive” throughout. Besides, the result in assay [2] and in assay [4] was inactive. Further, in assay [5], the fluorescence, relative to Rose Bengal is 0.0268% [at 18.6 µM]. The fluorescence, % of fluorescein control in assay [6] is -0.152% [at 18.6 µM]. Moreover, the fluorescence, % of triamterene in assay [7] was 0.056% [at 18.6 µM]. The fluorescence, % of fluorescent control in assay [8] was -0.014% [at 18.6 µM].
Regarding `CC(C)(C)c1cc(CCC(=O)NN)cc(C(C)(C)C)c1O`, the Potency result in [1] and in assay [3] was “inactive” each time. Moreover, the outcome in assay [2], in [4], in assay [5], in assay [6], in assay [7] and in assay [8] was inactive.
With `COc1nccnc1NS(=O)(=O)c1ccc(N)cc1`, the Potency result in assay [1] and in [3] was “inactive” each time. Besides, the outcome in [2], in assay [4], in [5], in assay [6], in [7] and in assay [8] was inactive.
As to `O=C(c1ccc(O)cc1)c1ccc(O)c(O)c1O`, the Potency result in [1] is “inactive”. Also, the compound was classed as inactive in assay [2], in [4], in assay [5], in assay [6], in [7] and in [8]. In assay [9], the Potency is 27.4 µM (active).
For `O=C(OCC(COC(=O)c1cccnc1)(COC(=O)c1cccnc1)COC(=O)c1cccnc1)c1cccnc1`, the Potency entry in [1], in [3] and in assay [9] was “inactive” throughout. In addition, the outcome in [4], in assay [5], in [6], in assay [7] and in assay [8] was inactive.
For `CC(=O)Nc1ccc(S(=O)(=O)Cl)cc1`, the call in [2], in assay [4], in assay [5], in [6], in assay [7] and in [8] was inactive. Further, the Potency entry in [3] was “inactive”.
With `Cc1ccccc1OCC(O)CO` (stereo not drawn), the outcome in [2], in assay [4], in [5], in assay [6], in [7] and in assay [8] was inactive. Also, the Potency entry in assay [3] and in assay [9] was “inactive” throughout.
Turning to `CCNC(=O)C1CC(C)CCC1C(C)C` (stereo not drawn), the compound was called inactive in assay [2], in assay [4], in [5], in assay [6], in [7] and in assay [8]. In addition, the Potency entry in assay [3] is “inactive”.
Turning to `CCOC(=O)c1ccc(OC(=O)CCCCCN=C(N)N)cc1`, the result in assay [2] and in assay [4] was inactive. Besides, the Potency result in [3] and in assay [9] was “inactive” each time. Further, the fluorescence, relative to Rose Bengal in [5] is -0.309% [at 18.6 µM]. In addition, the fluorescence, % of fluorescein control in [6] was 0.0329% [at 18.6 µM]. Further, in [7], the fluorescence, % of triamterene is -0.0421% [at 18.6 µM]. For the same compound, the fluorescence, % of fluorescent control in assay [8] is 0.895% [at 18.6 µM].
On to `CC1(C)S[C@@H]2[C@H](N=CN3CCCCCC3)C(=O)N2[C@H]1C(=O)O`, for which the call in assay [2], in assay [4], in assay [5], in assay [6], in assay [7] and in assay [8] was inactive. The Potency result in assay [3] was “inactive”.
In the case of `CC(C)c1ccc2cc(C(C)C)ccc2c1`, the Potency result in [1] and in assay [3] was “inactive” throughout. For the same compound, the outcome in assay [4], in assay [5], in assay [6], in assay [7] and in assay [8] was inactive.
Consider `COc1cc(N)ccc1C`, for which the Potency result in assay [1] and in assay [9] was “inactive” throughout. The compound was called inactive in assay [2], in assay [4], in assay [5], in [6], in assay [7] and in assay [8].
Consider `CC(=O)N[C@@H](CCC(=O)O)C(=O)O`, for which the compound was classed as inactive in assay [2], in assay [4], in assay [5], in [6], in [7] and in assay [8]. For the same compound, the Potency entry in assay [3] and in assay [9] was “inactive” throughout.
In the case of `N[C@@H](CCC(=O)N[C@@H](CS)C(=O)NCC(=O)O)C(=O)O`, the call in assay [2], in assay [4], in assay [5], in assay [6], in assay [7] and in [8] was inactive. For the same compound, the Potency result in [3] and in assay [9] was “inactive” each time.
Consider `Brc1ccc(-c2ccccc2)cc1`, for which the compound was classed as inactive in [2], in assay [5], in [6], in [7] and in assay [8]. In addition, the Potency entry in assay [3] was “inactive”.
